# Reference: the supplement of paper PMC11732987, “Enantioselective OTUD7B fragment discovery through chemoproteomics screening and high-throughput optimisation” (Communications Chemistry, 2025)
# Unmarked numbers belong to inactive results.
# Tests used:
# Assay in all cases: log2 ratio of Biotin-Ahx-Ub-VS probe labelling (fragment/DMSO); higher = less target engagement (more negative = stronger competition), active = hit call of the paper (q ≤ 0.05, log2 ratio ≤ -1)
# Details in all cases: compound concentration: 200 uM; treatment time: 3 h
# [1] = biological target: T1, USP19 (UniProt O94966)
# T1 sequence (whole entry): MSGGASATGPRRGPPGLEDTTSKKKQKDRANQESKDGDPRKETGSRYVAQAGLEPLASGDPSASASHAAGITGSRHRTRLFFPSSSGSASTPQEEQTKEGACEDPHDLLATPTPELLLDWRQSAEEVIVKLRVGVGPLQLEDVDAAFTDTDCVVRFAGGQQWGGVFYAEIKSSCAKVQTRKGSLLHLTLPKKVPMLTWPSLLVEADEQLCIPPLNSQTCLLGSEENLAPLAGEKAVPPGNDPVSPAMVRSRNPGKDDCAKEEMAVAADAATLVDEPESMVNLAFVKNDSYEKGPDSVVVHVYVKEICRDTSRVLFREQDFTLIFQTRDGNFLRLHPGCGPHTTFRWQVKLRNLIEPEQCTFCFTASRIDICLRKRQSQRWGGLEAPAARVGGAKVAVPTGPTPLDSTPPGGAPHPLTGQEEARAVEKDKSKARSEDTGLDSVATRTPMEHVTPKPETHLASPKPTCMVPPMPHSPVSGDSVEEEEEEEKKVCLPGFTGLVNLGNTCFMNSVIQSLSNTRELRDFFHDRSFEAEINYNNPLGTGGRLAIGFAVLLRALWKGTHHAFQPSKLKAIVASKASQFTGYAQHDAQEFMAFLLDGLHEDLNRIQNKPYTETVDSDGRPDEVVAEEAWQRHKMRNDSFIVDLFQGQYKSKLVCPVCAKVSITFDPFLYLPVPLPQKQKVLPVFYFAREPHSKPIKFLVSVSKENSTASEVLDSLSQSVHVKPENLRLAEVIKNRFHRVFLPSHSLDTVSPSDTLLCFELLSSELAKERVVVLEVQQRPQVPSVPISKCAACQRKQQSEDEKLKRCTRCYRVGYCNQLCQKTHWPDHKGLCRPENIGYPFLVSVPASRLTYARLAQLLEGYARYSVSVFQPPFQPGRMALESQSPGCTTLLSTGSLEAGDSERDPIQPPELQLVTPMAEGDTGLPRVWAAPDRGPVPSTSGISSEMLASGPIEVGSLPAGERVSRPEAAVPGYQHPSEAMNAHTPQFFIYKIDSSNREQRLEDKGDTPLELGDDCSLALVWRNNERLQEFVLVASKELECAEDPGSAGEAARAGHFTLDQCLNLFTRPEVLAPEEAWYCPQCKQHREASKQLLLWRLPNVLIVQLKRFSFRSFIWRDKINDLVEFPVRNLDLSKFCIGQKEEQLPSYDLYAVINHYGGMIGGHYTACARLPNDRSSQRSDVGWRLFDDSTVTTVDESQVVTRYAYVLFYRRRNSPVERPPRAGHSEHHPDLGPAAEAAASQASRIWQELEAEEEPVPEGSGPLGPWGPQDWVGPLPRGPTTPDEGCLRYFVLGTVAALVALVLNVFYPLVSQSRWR
# In short: (§1)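 Labelling with Biotin-Ahx-Ub-VS (0.5 µM final, 1 h) followed a 3 h triplicate treatment of HEK293T lysate (495 µg per sample, Tris/CHAPS/IGEPAL buffer with protease inhibitors) with fragment at 200 µM or vehicle. Labelled DUBs were NeutrAvidin-enriched, digested with LysC and trypsin, and run by diaPASEF LC-MS/MS. The values, average log2 fragment/vehicle ratios by unpaired t-test, come from global-median-normalised Spectronaut label-free quantities. Proteins with ≥2 unique peptides were used.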
# [2] = biological target: T2, USP22 (UniProt Q9UPT9)
# T2 sequence (whole entry): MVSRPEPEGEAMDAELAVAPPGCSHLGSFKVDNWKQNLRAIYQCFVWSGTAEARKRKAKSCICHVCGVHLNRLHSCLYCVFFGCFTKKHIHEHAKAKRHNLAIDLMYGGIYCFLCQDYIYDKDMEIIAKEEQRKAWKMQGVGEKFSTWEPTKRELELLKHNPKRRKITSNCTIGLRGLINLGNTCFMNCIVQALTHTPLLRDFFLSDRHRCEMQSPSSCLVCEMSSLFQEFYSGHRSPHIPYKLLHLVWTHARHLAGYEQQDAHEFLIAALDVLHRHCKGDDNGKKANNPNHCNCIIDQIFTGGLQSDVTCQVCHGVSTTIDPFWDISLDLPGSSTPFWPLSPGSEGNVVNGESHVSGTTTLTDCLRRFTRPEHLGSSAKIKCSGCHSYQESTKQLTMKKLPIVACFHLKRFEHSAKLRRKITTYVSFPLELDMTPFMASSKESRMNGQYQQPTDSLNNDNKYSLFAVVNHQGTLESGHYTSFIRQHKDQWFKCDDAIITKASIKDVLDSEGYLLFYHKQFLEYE
# In short: as §1
# [3] = biological target: USP24 (UniProt Q9UPU5)
# In short: as §1
# [4] = biological target: T3, USP25 (UniProt Q9UHP3)
# T3 sequence (whole entry): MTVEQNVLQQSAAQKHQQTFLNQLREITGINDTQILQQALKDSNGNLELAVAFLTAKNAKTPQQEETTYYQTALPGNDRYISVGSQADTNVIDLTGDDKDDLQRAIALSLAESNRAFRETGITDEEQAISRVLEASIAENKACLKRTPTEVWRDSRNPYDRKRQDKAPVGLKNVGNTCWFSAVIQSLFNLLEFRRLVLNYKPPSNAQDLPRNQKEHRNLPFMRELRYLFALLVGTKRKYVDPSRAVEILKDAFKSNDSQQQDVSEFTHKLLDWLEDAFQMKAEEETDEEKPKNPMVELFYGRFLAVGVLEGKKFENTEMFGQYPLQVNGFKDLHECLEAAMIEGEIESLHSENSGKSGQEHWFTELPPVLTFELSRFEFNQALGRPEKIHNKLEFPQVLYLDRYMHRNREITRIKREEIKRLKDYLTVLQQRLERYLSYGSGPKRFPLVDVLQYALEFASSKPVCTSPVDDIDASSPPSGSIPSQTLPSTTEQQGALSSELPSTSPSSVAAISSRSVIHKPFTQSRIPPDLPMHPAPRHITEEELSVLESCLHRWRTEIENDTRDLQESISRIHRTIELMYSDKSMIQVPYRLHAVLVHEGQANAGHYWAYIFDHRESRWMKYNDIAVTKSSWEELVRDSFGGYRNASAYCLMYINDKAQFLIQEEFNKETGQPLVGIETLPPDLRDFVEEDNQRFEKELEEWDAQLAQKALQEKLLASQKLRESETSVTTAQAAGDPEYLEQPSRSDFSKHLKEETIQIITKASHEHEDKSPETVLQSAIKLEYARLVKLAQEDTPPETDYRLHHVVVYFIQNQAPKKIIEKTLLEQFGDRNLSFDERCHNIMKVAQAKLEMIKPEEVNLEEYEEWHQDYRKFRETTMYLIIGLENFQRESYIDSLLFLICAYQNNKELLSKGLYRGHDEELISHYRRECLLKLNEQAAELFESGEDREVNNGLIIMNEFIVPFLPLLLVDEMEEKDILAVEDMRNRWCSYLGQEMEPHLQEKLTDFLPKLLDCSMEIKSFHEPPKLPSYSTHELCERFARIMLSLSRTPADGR
# In short: as §1
# [5] = biological target: T4, USP28 (UniProt Q96RU2)
# T4 sequence (whole entry): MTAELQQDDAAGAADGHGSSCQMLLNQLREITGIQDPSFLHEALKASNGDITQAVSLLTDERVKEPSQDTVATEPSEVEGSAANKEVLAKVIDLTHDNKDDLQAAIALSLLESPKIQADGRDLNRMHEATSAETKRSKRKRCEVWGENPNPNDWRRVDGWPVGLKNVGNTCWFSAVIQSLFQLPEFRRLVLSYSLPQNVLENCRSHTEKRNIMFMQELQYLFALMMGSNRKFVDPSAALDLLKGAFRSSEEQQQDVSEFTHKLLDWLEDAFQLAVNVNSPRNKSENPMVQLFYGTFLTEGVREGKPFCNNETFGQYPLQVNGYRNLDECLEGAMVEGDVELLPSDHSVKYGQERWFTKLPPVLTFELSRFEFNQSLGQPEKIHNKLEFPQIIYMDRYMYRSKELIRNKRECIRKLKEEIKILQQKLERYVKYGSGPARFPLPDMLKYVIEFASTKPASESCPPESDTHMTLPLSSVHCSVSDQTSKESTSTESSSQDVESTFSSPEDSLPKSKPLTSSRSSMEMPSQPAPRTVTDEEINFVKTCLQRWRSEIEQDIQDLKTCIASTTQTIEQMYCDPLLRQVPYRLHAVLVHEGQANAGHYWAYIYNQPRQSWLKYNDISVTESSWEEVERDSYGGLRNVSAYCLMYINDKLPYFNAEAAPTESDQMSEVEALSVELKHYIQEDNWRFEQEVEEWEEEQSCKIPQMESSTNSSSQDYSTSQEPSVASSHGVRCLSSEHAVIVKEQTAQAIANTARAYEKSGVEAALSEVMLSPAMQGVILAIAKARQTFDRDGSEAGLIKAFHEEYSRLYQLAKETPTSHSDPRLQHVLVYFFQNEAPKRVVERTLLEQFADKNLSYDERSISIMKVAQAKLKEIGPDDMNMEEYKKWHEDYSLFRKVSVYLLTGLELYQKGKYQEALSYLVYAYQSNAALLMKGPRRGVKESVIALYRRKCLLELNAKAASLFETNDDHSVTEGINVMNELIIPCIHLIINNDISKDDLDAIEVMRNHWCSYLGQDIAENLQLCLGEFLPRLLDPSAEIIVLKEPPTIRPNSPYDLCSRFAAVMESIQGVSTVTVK
# In short: as §1
# Chain of USP24 (Q9UPU5 whole entry): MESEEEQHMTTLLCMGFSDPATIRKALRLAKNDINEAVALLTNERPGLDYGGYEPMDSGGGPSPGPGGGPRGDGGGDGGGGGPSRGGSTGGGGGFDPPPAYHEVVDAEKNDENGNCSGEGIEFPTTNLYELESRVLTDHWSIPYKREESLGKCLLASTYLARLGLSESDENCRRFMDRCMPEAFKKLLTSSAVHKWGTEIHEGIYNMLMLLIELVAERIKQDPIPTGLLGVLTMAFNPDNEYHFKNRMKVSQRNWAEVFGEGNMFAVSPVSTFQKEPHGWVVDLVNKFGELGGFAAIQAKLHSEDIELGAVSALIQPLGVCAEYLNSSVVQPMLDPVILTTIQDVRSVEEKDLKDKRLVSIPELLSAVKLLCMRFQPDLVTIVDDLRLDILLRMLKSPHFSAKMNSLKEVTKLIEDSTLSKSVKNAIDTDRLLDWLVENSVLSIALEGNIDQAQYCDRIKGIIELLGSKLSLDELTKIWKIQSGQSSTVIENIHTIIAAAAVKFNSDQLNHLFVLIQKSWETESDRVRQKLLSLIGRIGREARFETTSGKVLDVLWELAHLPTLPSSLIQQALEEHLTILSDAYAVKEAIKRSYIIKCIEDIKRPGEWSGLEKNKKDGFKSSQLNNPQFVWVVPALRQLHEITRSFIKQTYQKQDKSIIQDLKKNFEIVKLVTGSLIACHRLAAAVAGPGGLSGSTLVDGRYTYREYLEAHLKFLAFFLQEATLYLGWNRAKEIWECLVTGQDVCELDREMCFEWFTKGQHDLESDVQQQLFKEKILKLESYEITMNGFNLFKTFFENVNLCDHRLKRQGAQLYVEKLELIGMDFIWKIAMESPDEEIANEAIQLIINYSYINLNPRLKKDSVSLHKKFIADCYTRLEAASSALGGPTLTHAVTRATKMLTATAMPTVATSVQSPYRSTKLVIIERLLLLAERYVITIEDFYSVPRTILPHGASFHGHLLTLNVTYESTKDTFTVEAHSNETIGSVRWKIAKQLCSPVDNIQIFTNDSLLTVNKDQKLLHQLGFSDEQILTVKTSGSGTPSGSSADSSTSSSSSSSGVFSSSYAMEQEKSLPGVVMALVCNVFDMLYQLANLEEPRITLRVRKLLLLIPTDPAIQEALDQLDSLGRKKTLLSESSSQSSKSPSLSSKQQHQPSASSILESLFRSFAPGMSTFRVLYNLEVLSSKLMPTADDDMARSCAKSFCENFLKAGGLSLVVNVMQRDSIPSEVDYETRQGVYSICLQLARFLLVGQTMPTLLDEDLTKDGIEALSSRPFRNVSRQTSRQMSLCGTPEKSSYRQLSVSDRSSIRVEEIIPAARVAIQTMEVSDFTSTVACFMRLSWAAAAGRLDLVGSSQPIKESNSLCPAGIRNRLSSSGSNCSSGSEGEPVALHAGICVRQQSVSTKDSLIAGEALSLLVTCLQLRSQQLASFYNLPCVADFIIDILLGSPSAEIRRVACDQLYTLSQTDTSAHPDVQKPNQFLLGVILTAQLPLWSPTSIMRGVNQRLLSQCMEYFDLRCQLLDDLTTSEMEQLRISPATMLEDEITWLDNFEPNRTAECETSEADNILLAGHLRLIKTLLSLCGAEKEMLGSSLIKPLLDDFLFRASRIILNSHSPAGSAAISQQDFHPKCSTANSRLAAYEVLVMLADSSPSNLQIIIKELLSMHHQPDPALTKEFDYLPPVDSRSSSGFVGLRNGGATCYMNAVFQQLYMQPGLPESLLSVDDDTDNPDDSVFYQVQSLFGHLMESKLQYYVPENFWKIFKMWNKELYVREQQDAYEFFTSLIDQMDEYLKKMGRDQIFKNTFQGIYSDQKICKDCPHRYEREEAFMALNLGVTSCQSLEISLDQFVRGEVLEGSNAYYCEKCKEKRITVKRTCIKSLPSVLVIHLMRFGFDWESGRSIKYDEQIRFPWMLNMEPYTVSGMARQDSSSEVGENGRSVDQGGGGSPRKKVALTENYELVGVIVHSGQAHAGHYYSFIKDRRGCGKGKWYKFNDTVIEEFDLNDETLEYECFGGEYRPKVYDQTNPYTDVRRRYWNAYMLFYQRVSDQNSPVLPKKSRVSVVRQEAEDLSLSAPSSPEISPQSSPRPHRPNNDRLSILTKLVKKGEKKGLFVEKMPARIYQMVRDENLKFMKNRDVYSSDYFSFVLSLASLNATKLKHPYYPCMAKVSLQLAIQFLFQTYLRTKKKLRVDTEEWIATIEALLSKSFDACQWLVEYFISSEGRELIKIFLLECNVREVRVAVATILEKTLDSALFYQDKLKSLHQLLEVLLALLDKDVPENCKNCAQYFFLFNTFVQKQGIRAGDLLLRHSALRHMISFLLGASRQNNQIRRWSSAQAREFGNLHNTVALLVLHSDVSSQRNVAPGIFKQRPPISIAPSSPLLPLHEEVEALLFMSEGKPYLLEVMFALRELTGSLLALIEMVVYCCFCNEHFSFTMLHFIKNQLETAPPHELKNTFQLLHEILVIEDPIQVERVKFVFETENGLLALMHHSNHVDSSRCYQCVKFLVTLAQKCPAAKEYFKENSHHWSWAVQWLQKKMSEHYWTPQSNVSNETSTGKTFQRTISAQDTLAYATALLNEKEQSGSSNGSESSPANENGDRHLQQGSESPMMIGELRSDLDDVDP
structure (smiles),measurement,setting,value
O=C(CCl)Nc1ccc(N2CCCC2=O)cc1,log2 ratio of Biotin-Ahx-Ub-VS probe labelling,[1],-0.0288
same,log2 ratio of Biotin-Ahx-Ub-VS probe labelling,[2],0.36
same,log2 ratio of Biotin-Ahx-Ub-VS probe labelling,[3],-0.284
same,log2 ratio of Biotin-Ahx-Ub-VS probe labelling,[4],-1.8 (active)
same,log2 ratio of Biotin-Ahx-Ub-VS probe labelling,[5],-1.25 (active)
